This passage reports Potency and activity, negative = cytotoxicity results from PubChem BioAssay (Tox21).

Results filed as inconclusive are left out. Where a call stands in place of a potency, no number is given. Unmarked numbers belong to inactive results. The source made the active and inactive calls. Calls come from the whole dose curve.

The assay is described as follows: qHTS assay for small molecules that induce genotoxicity in human embryonic kidney cells expressing luciferase-tagged ATAD5 - cell viability (AID 651634). Note: nearly all actives have a fitted effect of over 25% in size. The conditions noted are these: HEK293T ATAD5-luc cells viability, CellTiter-Fluor, 15.5 h; series mostly up to 83.3 µM. From the text: National Center for Advancing Translational Sciences [NCATS]
NIH Chemical Genomics Center [NCGC]
U.S. Environmental Protection Agency [EPA]
National Institutes of Environmental Health Sciences [NIEHS]
National Toxicology Program [NTP]
U.S. Food and Drug Administration [FDA]
Enhanced Level of Genome Instability Gene 1 (ELG1; human ATAD5) protein levels increase in response to various types of DNA damage. Using a luciferase reporter-gene tagged with ElG1, a cell-based assay [developed by Kyungjae Myung, NHGRI, NIH] was used to measure the induction of ATAD5 in human embryonic kidney cells (HEK293T). So, increase in luciferase activity can be used to identify the compounds that cause genetic stress. In addition to genotoxicity, these cells were also used to test for cytotoxicity by measuring the protease activity within live cells.
Tox21 Assay Protocol Summary:
For cytotoxicity screening, 2,000 cells in 5 uL/well were dispensed into white, solid-bottom 1536-well plates using a Multidrop Combi (Thermo Scientific) dispenser. Following transfer of 23 nL compound or DMSO vehicle by a pin tool, the plates were incubated 15.5 hr at 37C and 5% CO2. 1 ul CellTiter-Fluor reagent (Promega, Madison, WI) was then added to each plate and following 30 min incubation at 37C, fluorescence intensity was quantified on a ViewLux CCD-based plate reader.
Consider `CC(O)CN` (stereo not given), for which the Potency entry was “inactive”.

`Nc1ccc(C(=O)Oc2ccccc2)c(O)c1`: the Potency entry was “inactive”.

For the compound `CC(COc1ccccc1)NC(C)C(O)c1ccc(O)cc1` (stereo not given), the Potency entry was “inactive”.

Consider `Cc1cc(C)c(C)c(O)c1`, for which the Potency result was “inactive”.

For `CC(C(=O)O)c1ccc(/C=C2\CCCCC2=O)cc1` (stereo not given), the Potency result is “inactive”.

Consider `c1ccc(-c2ccc(-c3ccccc3)cc2)cc1`, for which the Potency result was “inactive”.

For `CCCCOC(=O)CC#N`, the Potency result is “inactive”.

With `SCCOCCOCCS`, the Potency result was “inactive”.

On to `CCN(CCCCOC(=O)c1ccc(OC)c(OC)c1)C(C)Cc1ccc(OC)cc1` (stereo not given), for which the Potency entry was “inactive”.

Turning to `CCCCCO`, the Potency result was “inactive”.

Turning to `Cc1ccc(S(=O)(=O)NC(=O)NC2CCCC2)cc1`, the Potency result is “inactive”.

As to `Cc1ccc(NC=O)c(C)c1`, the Potency entry was “inactive”.

As to `O=C(O)CNc1ccccc1`, the Potency result is “inactive”.

For the compound `NC(=O)c1ccccc1C(N)=O`, the Potency entry is “inactive”.

Take `O=C(O)c1cc(C(=O)O)c(C(=O)O)cc1C(=O)O`: the Potency result was “inactive”.

Regarding `CC(C)(C(=O)O)c1ccc(C(O)CCCN2CCC(C(O)(c3ccccc3)c3ccccc3)CC2)cc1` (stereo not given), the Potency result was “inactive”.

With `C=C[Si]1(C)O[Si](C)(C=C)O[Si](C)(C=C)O[Si](C)(C=C)O1` (stereo not given), the Potency result is “inactive”.

With `CCCc1ccc(OC)cc1`, the Potency result is “inactive”.

As for `CCCCCCCCOCCCN`, the Potency result is “inactive”.

In the case of `CC(CN=Cc1ccccc1O)N=Cc1ccccc1O` (stereo not given), the Potency entry was “inactive”.

Take `CC/C=C/CCO`: the Potency entry was “inactive”.

`CCCCCCCCCCCCCCCCCCCl`: the activity, negative = cytotoxicity was -17.2% [at 8.08 µM].

Take `Cc1c(Cl)cccc1Nc1ccccc1C(=O)O`: the Potency result was “inactive”.

Consider `CCCCC(CC)COCCC#N` (stereo not given), for which the Potency entry was “inactive”.

With `Nc1ncnc2c1ncn2[C@@H]1O[C@H](CO)[C@@H](O)[C@H]1O`, the Potency result was “inactive”.

Regarding `O=C(Cl)c1ccc(F)c(Cl)c1`, the Potency entry was “inactive”.

On to `CCc1cnc(C(=O)O)c(C(=O)O)c1`, for which the Potency entry was “inactive”.

Turning to `CC(C)Oc1ccccc1O`, the Potency entry was “inactive”.

As for `[O-][n+]1ccc(Cl)cc1`, the Potency result was “inactive”.

Consider `O=C(N[C@@H](Cc1ccccc1)[C@@H](O)C(=O)N1C[C@@H](O)[C@@H](O)C1)c1cc2cc(Cl)ccc2[nH]1`, for which the Potency entry is “inactive”.

For the compound `Nc1nc(Cl)nc2c1ncn2[C@H]1C[C@H](O)[C@@H](CO)O1`, the Potency result is “inactive”.

For `NCCOCCOCCN`, the Potency entry is “inactive”.

For the compound `C[C@]12CCC(=O)C=C1[C@@H]1C[C@@H]1[C@H]1[C@@H]3[C@@H]4C[C@@H]4[C@@]4(CCC(=O)O4)[C@@]3(C)CC[C@@H]12`, the Potency entry was “inactive”.

Turning to `CCCc1nc(C)c2c(=O)[nH]c(-c3cc(S(=O)(=O)N4CCN(CC)CC4)ccc3OCC)nn12`, the Potency result is “inactive”.

Regarding `CC(C)(Cc1c[nH]c2ccccc12)NCC(O)COc1ccccc1C#N` (stereo not given), the Potency entry was “inactive”.

On to `CC(=O)c1cccnc1`, for which the Potency result was “inactive”.

In the case of `CO[C@@H]1COCC[C@@H]1N[C@@H]1CC[C@@](C(=O)N2CCc3ncc(C(F)(F)F)cc3C2)(C(C)C)C1`, the Potency result is “inactive”.

Regarding `O=S(=O)(O)c1cc(Cl)c(Cl)cc1Cl`, the Potency entry was “inactive”.

With `C=C(C)C(=O)OCCCCCCCCCCOC(=O)C(=C)C`, the Potency result is “inactive”.

Regarding `CCCCCCCCNC`, the Potency entry is “inactive”.
